MITF TRPM1 inh: MITF TRPM1 promoter inhibition in SK-MEL-5 cells; SK-MEL-5 TRPM1 promoter luciferase, 24 h; inhibition, % at 12.5 µM; hit rate 0.83% among 330,000; AID 488899;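 active = mean inhibition across replicates of 60% or more, whatever share of single replicates reaches that level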
PAX8 inh HTS: lowers PAX8-driven luciferase in RMG-I cells | hit rate 1.2% among 360,000 | RMG-I TPO-luciferase reporter, SteadyGlo, 24 h | inhibition, % at 12.6 µM | AID 652154;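 active = mean replicate inhibition at least 60% with every replicate also reaching 60%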;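 note: luciferase light reporting Pax8 driven TPO promoter activity; plate controls were median of neutral control wells for no effect and mitoxantrone controls for full effect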
EWS-Fli block: inhibitors of EWS/Fli oncoprotein transcriptional activity; A673 NR0B1-luciferase reporter, viability-normalised; hit rate 0.67% among 350,000; inhibition, % at 12.6 µM; AID 651661;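 active = mean inhibition of at least 50% after viability correction, with every replicate also passing that limit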;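 note: firefly luciferase signal divided by Alamar Blue viability fluorescence both relative to DMSO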
Peg3 promoter: inhibitors of Peg3 promoter | AID 588405 | inhibition, % at 20 µM | HeLa PEG-Prom luciferase reporter, luminescence, overnight | hit rate 1.7% among 360,000;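 active = inhibition of at least 50% at 20 µM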
Shn3 inh set2: inhibitors of Schnurri-3 3'UTR reporter in osteoblasts | Clone20 osteoblast Shn3 3'UTR firefly luciferase, 24 h | inhibition, % at 12.5 µM | hit rate 0.52% among 360,000 | AID 588674;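 active = mean inhibition of at least 75% with every replicate also reaching 75%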;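 note: 0% = median of neutral control wells and 100% = pilot-screen positive control compound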
ABHD5 PLIN5 PPI: ABHD5-PLIN5 protein interaction inhibition | inhibition, % at 4 µM | Split G. princeps luciferase complementation, luminescence, 4 h | hit rate 0.78% among 360,000 | Q00G26+Q8WTS1 | AID 602281;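 active = inhibition above the mean inhibition across every tested compound plus 3 SD, cut at about 22% in these data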;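 note: 0% = DMSO only wells and the 100% control is not disclosed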
Target sequence (Q00G26 whole entry, looked up): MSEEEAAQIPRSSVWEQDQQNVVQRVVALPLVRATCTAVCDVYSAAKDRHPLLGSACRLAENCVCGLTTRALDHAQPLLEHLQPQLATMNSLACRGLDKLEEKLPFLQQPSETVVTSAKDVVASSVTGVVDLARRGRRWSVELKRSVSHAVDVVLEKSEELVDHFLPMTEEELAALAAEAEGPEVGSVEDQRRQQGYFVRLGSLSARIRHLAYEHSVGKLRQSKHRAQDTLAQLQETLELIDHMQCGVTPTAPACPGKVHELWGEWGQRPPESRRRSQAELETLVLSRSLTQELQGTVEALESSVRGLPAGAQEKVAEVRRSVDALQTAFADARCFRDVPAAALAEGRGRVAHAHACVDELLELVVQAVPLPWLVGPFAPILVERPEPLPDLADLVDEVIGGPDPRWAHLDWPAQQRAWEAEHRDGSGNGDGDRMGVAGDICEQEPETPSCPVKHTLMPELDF
Target sequence (Q8WTS1 whole entry, looked up): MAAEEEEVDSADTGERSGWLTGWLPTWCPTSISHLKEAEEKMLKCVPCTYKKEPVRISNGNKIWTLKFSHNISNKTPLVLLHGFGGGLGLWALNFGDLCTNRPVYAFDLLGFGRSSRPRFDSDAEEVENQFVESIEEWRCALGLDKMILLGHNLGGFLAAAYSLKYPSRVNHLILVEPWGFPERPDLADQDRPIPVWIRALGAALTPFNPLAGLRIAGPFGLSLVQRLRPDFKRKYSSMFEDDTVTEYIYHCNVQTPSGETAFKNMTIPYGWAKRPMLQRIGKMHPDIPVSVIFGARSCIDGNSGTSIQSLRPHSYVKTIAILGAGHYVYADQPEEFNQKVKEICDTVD
Starred values were filed as active, the others as inactive; ? = inconclusive; nt = not tested or not shown; ! = not active in a repeat. Shown are actives, neighbours in structure and some others; about 3% of the full set was active somewhere.

SMILES	MITF TRPM1 inh	PAX8 inh HTS	EWS-Fli block	Peg3 promoter	Shn3 inh set2	ABHD5 PLIN5 PPI
COc1ccc(S(=O)(=O)Nc2ccc3c(c2)C(=O)N([C@H](C)CO)C[C@H](C)[C@H](CN(C)Cc2ccc(C(F)(F)F)cc2)OCCCC[C@H](C)O3)cc1	nt	108*	19	nt	nt	nt
C[C@H]1CN([C@@H](C)CO)C(=O)c2cccc(NS(C)(=O)=O)c2O[C@@H]1CN(C)C(=O)NC1CCCCC1	nt	-14	-1	nt	nt	nt
Cc1ccc2nc3sc(C(=O)N4CCOCC4)c(N)c3cc2c1	69*	82*	nt	-162	52	-10
CCCC#Cc1cnc2c(c1)C(=O)N([C@H](C)CO)C[C@H](C)[C@H](CN(C)S(=O)(=O)c1cccc(OC)c1)O2	nt	26	-5	nt	nt	nt
O=C(C[C@H]1CC[C@H](NC(=O)c2ccccn2)[C@H](CO)O1)NCc1cc(F)cc(F)c1	nt	1	0	nt	nt	nt
CS(=O)(=O)Nc1ccc2c(c1)[C@H]1C[C@@H](CC(=O)NCc3ccc(Oc4ccccc4)cc3)O[C@H](CO)[C@H]1O2	nt	16	20	nt	nt	nt
CCCNC(=O)N1[C@@H](C#N)[C@H](c2ccc(-c3cccc(OC)c3)cc2)[C@@H]1CO	nt	8	2	nt	nt	nt
C[C@H]1CCCCO[C@H](CN(C)Cc2ccc(Cl)c(Cl)c2)[C@@H](C)CN([C@@H](C)CO)C(=O)c2cc(NC(=O)CCC(F)(F)F)ccc2O1	nt	41	-4	nt	nt	nt
Cc1noc(C)c1NC(=O)N(C)C[C@H]1Oc2cc(C#CCC3CCCC3)ccc2S(=O)(=O)N([C@@H](C)CO)C[C@@H]1C	nt	66*	1	nt	nt	nt
Cn1c2c(c(=O)n(C)c1=O)C(C(F)(F)F)(C(F)(F)F)N=C(CCC1CCCCC1)N2	5	31	5	58*	47	-10
COc1ccccc1C#Cc1ccc2c(c1)O[C@H](CN(C)Cc1ccncc1)[C@@H](C)CN([C@@H](C)CO)S2(=O)=O	nt	93*	14	nt	nt	nt
O=c1[nH]c(CN2CCN(c3ccc(O)cc3)CC2)nc2scc(-c3ccc(Cl)cc3)c12	43	?	60*	35	-15	7
Fc1ccc(NC(=S)NNc2ncc(C(F)(F)F)cc2Cl)c(F)c1	?	85*	24	38	28	-11
COc1ccc(S(=O)(=O)N(C)C[C@H]2Oc3ccc(NS(=O)(=O)c4ccc(F)cc4)cc3CC(=O)N([C@H](C)CO)C[C@H]2C)cc1	nt	nt	4	nt	nt	nt
Cc1ccc(S(=O)(=O)Nc2cc(Cl)c(O)c3ncccc23)cc1	21	84*	-12	25	72	-4
C[C@@H]1CCCCO[C@H](CN(C)S(=O)(=O)c2cn(C)cn2)[C@@H](C)CN([C@H](C)CO)C(=O)c2cc(NC(=O)Nc3ccc(F)cc3)ccc2O1	nt	8	-2	nt	nt	nt
CCc1nc(N)nc(N)c1-c1ccc(NCCN)c([N+](=O)[O-])c1	18	-5	45	16	36	-1
Cc1cccc(S(=O)(=O)Nc2nc3ccccc3nc2NCc2ccco2)c1	7	nt	nt	25	-19	1
Cc1ccc(/C=C/c2onc(C)c2S(=O)(=O)N2CCC(C(=O)N3CCCCC3)CC2)cc1	nt	18	-1	-4	19	-3
C[C@@H]1CN([C@@H](C)CO)C(=O)Cc2cc(NC(=O)Cc3cn(C)c4ccccc34)ccc2O[C@H]1CN(C)CC1CCCCC1	nt	nt	15	nt	nt	nt
C=CCSC(=C(C#N)C#N)c1cc2c([nH]1)CCCC2	39	nt	nt	94*	47	20
CC(O)(CC(=O)CC(=O)c1ccccc1)c1ccccc1 (stereo not drawn)	10	-8	-10	52*	6	12
C[C@@H]1CN([C@H](C)CO)C(=O)c2cc(NS(=O)(=O)c3cn(C)cn3)ccc2O[C@@H](C)CCCCO[C@H]1CN(C)S(=O)(=O)c1cn(C)cn1	nt	-14	-10	nt	nt	nt
COc1ccc(-c2n[nH]c(C)c2-c2ccc(Cl)cc2)c(O)c1OC	12	44	nt	72*	39	0
Fc1ccc(-n2nnnc2-c2cnc(-c3cccs3)nc2C(F)(F)F)cc1	27	nt	nt	100*	90*	-5
SMILES	MITF TRPM1 inh	PAX8 inh HTS	EWS-Fli block	Peg3 promoter	Shn3 inh set2	ABHD5 PLIN5 PPI
C[C@H]1CN([C@@H](C)CO)C(=O)c2cc(C3=CCCC3)cnc2O[C@H]1CN(C)C(=O)CN(C)C	nt	nt	1	nt	nt	nt
CC(C)=CCNc1ncnc2c1c(C#N)cn2C1OC(CO)C(O)C1O (stereo not drawn)	-1	87*	33	29	-6	13
COc1ccc(CN(C)C[C@@H]2Oc3c(NS(=O)(=O)c4cn(C)cn4)cccc3C(=O)N([C@H](C)CO)C[C@@H]2C)cc1	nt	-7	0	nt	nt	nt
Cc1ccc(S(=O)(=O)N(C)C[C@H]2Oc3ccc(NC(=O)Nc4ccc5c(c4)OCO5)cc3CC(=O)N([C@@H](C)CO)C[C@H]2C)cc1	nt	3	3	nt	nt	nt
CC(=O)c1ccc(N2CCN(c3ccc(S(=O)(=O)NCCCN(C)C)cc3[N+](=O)[O-])CC2)cc1	4	15	38	79*	?	3
Cc1ccc(N=Nc2ccc3ccccc3c2O)cc1	21	-26	55*	6	10	1
CNC[C@@H]1Oc2ccc(NC(=O)Nc3ccc(F)cc3)cc2C(=O)N([C@@H](C)CO)C[C@@H]1C	nt	-15	1	nt	nt	nt
COc1ccc(S(=O)(=O)N(C)C[C@@H]2OCCCC[C@H](C)Oc3ccc(NC(=O)Nc4ccccc4)cc3C(=O)N([C@@H](C)CO)C[C@@H]2C)cc1	nt	22	6	nt	nt	nt
COc1cc(OC)nc(Nc2nc(C(N)Cc3ccc(Cl)cc3)cs2)n1 (stereo not drawn)	nt	0	25	99*	33	-8
Cc1ccc(S(=O)(=O)Nc2cccc3c2O[C@@H](CN(C)C(=O)Nc2c(C)noc2C)[C@@H](C)CN([C@H](C)CO)C3=O)cc1	nt	10	-15	nt	nt	nt
O=C(C[C@H]1C[C@H]2c3cc(NC(=O)NC4CCCC4)ccc3O[C@H]2[C@H](CO)O1)NCCN1CCCCC1	nt	-13	-5	nt	nt	nt
O=C(c1ccccn1)N1CC2(C1)[C@H](c1ccccc1)[C@H](CO)N2C(=O)C1CCC1	nt	nt	-5	nt	nt	nt
C[C@@H]1CCCCO[C@@H](CN(C)C(=O)Nc2ccc(C(F)(F)F)cc2)[C@H](C)CN([C@H](C)CO)C(=O)c2cc(NS(=O)(=O)c3ccccc3)ccc2O1	nt	84*	23	nt	nt	nt
COc1ccccc1NC(=O)Nc1nc(C(N)Cc2ccccc2)cs1 (stereo not drawn)	nt	12	22	60*	29	1
Cc1ccc([N+](=O)[O-])cc1NC(=O)c1ccc2c(c1)OCO2	2	19	-12	-2	-17	3
Cc1cccc(Nc2nc(NCc3ccco3)c3ccccc3n2)c1	7	nt	9	85*	88*	0
CN1C(=O)c2cc(NC(=O)c3cccs3)ccc2OC[C@@H]2O[C@@H](CC(=O)NCC3CC3)CC[C@@H]21	nt	-20	0	nt	nt	nt
C[C@H](CO)N1C[C@H](C)[C@@H](CN(C)Cc2ccc(Cl)c(Cl)c2)Oc2ccc(NS(=O)(=O)c3ccc(Cl)cc3)cc2C1=O	nt	10	3	nt	nt	nt
C[C@@H]1CN([C@@H](C)CO)C(=O)c2cc(C#CCN(C)C)cnc2O[C@H]1CN(C)Cc1ccc(-c2ccccc2)cc1	nt	nt	73*!	nt	nt	nt
